# Measured values as given in PubChem BioAssay AID778 (Sanford-Burnham Center for Chemical Genomics, 2007).
# Out of some 96,000 compounds screened, about 20,000 (21%) were called active.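 The calls were made as follows: active = CYP2C19 inhibition above a set limit at 5 µM in the primary screen (cut at about 50% in these data); inactive = the rest.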 These entries were drawn from the full list.
# Target: Cytochrome P450 2C19 (Homo sapiens) (UniProt P33261)
# Assay: blockers of cytochrome P450 2C19 activity – biochemical, luminescence, ADME assay, primary screen (AID 778);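 also: plate controls were negative control wells for no effect and 2.5 mM tranylcypromine positive control for full effect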
# Settings: CYP2C19 Supersomes, luciferin-H EGE luminescence, 30 min; at 5 µM; hits give high values
# Chain of Cytochrome P450 2C19 (Homo sapiens) (P33261 whole entry, looked up): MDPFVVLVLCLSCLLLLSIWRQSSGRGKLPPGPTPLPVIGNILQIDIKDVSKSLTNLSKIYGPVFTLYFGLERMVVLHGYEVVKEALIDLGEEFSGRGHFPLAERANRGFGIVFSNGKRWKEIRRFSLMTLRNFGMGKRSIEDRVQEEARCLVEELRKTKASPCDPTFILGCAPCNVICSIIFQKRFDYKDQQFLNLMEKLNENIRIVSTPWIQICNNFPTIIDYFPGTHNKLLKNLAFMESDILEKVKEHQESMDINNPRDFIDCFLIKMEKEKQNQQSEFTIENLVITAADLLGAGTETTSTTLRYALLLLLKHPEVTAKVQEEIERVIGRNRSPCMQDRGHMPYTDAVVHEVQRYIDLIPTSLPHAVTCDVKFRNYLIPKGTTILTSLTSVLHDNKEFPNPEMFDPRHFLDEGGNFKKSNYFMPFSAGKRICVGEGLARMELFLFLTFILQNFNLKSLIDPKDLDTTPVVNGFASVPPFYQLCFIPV
row,SMILES,inhibition
1,CCOC(=O)c1sc(NC(=O)CCN2CCOCC2)c(C(=O)OCC)c1C,35.2% (inactive)
2,CCOC(=O)N1CCN(C(=O)COc2ccc(Cl)cc2C)CC1,14.4% (inactive)
3,O=C(Nc1cc(=O)[nH]c2ncnn12)c1ccccc1Cl,2.2% (inactive)
4,Cc1ccc(N2C(=O)c3ccccc3C2(O)c2ncc[nH]2)cc1 (stereo not given),5.2% (inactive)
5,C=CCn1c(SCc2c(C)noc2C)nc2sc3c(c2c1=O)CCC(C)C3 (stereo not given),29% (inactive)
6,COc1ccccc1N(CC(=O)N1CCCCC1)S(=O)(=O)c1ccccc1,25.2% (inactive)
7,CCCN1CC=C2C(C#N)=C(N)C(C#N)(C#N)C(c3cc(OC)ccc3OC)C2C1 (stereo not given),16.6% (inactive)
8,COC(=O)Cc1cc(=O)n(-c2nc3ccccc3s2)[nH]1,13.8% (inactive)
9,O=[N+]([O-])c1ccc(N2CCN(S(=O)(=O)c3ccc4ccccc4c3)CC2)cc1NCc1ccco1,19.1% (inactive)
10,COc1ccc(-n2nc3c(c2NC(=O)Cc2cccc(C)c2)CS(=O)C3)cc1 (stereo not given),76.9% (active)
11,Cc1ccc(N2C(=O)CC(NCc3ccc4c(c3)OCO4)C2=O)cc1Cl (stereo not given),85% (active)
12,CCC(=O)N1CCc2cc(S(=O)(=O)NC(C(=O)N3CCc4ccccc4C3)C(C)C)ccc21 (stereo not given),4.8% (inactive)
13,COC(=O)c1sccc1-n1cccc1C(=O)C(=O)N1CCCCC1,31.2% (inactive)
14,CC1(C)Cc2ccccc2-c2nnc(-c3cccc(O)c3)n21,-16.2% (inactive)
15,O=C(C1=C(O)C(=O)N(Cc2ccccc2)C1c1ccco1)c1ccco1 (stereo not given),-22.3% (inactive)
16,CCCCCCn1c(CN2CCCC(C)C2)nc2c1c(=O)n(C)c(=O)n2C (stereo not given),2.2% (inactive)
17,COc1ccccc1CNCc1cccs1,31.8% (inactive)
18,CCOc1c(N2CCCCC2)c(=O)c1=O,-3.9% (inactive)
19,CC(C)(C)NC(=O)CN(Cc1cccs1)C(=O)CNS(=O)(=O)c1ccccc1,4.4% (inactive)
20,O=C(CSc1nc(C2CC2)nc2ccccc12)Nc1ccc2c(c1)OCCO2,19.7% (inactive)
21,Cc1nnc(NC(=O)CCCOc2ccccc2)s1,24.7% (inactive)
22,O=C(Nc1ccc2c(c1)CCC2)c1cccc(S(=O)(=O)N2CCN(c3ccc(F)cc3)CC2)c1,26% (inactive)
23,N#Cc1c(NC(=O)CCCN2C(=O)c3ccccc3C2=O)oc(-c2ccccc2)c1-c1ccccc1,24.8% (inactive)
24,COc1ccc(-c2cc(C(F)(F)F)nc(S(C)(=O)=O)n2)cc1OC,12.6% (inactive)

row,SMILES,inhibition
1,COCc1cc(C)nc2sc(C(=O)NC3CCCCC3)c(N)c12,-2.5% (inactive)
2,N#CCSc1nc2ccccc2c(=O)n1-c1ccccc1,13.3% (inactive)
3,O=C(CSCc1ccc([N+](=O)[O-])cc1)Nc1cccc(C(=O)Nc2ccccc2C(=O)O)c1,14.5% (inactive)
4,COc1ccc(Cn2c(=O)sc3ccccc32)cc1OC,99.8% (active)
5,COCCNC(=S)c1ccc(OC)cc1,18% (inactive)
6,Cc1cc(=O)n2nc(N3CCCC(C(=O)NCCC4=CCCCC4)C3)sc2n1 (stereo not given),35.1% (inactive)
7,COC(=O)c1ccccc1NC(=O)CN(Cc1ccc(Cl)cc1)S(C)(=O)=O,96.6% (active)
8,O=C(NCc1cccs1)c1ccc2c(c1)ncn2C1CCCC1,5.6% (inactive)
9,CCCc1[nH]nc2c1C(c1ccc(OC(=O)c3ccco3)cc1)C(C#N)=C(N)O2 (stereo not given),43.8% (inactive)
10,Cc1cc(C)cc(N(CC(=O)Nc2c(C)n(C)n(-c3ccccc3)c2=O)S(C)(=O)=O)c1,63.2% (active)
11,Cc1cc(=O)[nH]c(SCC(N)=O)c1C#N,-8.9% (inactive)
12,O=C(NCc1cccnc1)c1cn(-c2ccccc2)nc1-c1cccs1,89.6% (active)
13,COCCCn1c2nc3ccccc3nc2c2c(=O)n(Cc3ccc(Cl)cc3)c(C)nc21,59.8% (active)
14,COc1ccc(-c2oc(/N=C/N3CCCC3)c(C#N)c2-c2ccc(OC)cc2)cc1,59.3% (active)
15,COc1ccccc1Cn1c(=S)[nH]c2cc(C(=O)N3CCN(C)CC3)ccc2c1=O,-10.4% (inactive)
16,O=C(O)/C=C/C(=O)Nc1ccc(F)cc1F,5.3% (inactive)
17,CCn1c(CSc2nncn2-c2ccc(OC)cc2)nc2cc(S(=O)(=O)N(C)C)ccc21,21.5% (inactive)
18,N#Cc1c(C(F)(F)F)cc(-c2ccccc2)nc1SCC(=O)N1CCOCC1,0% (inactive)
19,Cc1ccc(N2CCN(c3ccc(C)cc3)C2c2ccccn2)cc1,27.1% (inactive)
20,Cc1ccc(-n2c(C)cc(/C=N/Nc3ccc([N+](=O)[O-])cn3)c2C)c(C)c1,-0.3% (inactive)
21,CCOCC(=O)Nc1cc(OC)c(Cl)cc1OC,29.8% (inactive)
22,Cc1ccc(S(=O)(=O)N2CCC(C(=O)OCC(=O)N3CC(=O)Nc4ccccc43)CC2)cc1,62.2% (active)
23,Cc1cc(C)c(NC(=O)CS(=O)CC(=O)Nc2cccnc2)c(C)c1 (stereo not given),13.1% (inactive)
24,O=C(Nc1ccc(Br)cc1)c1cccc(NC(=O)C2C3CC4OC(=O)C2C4C3)c1 (stereo not given),24.6% (inactive)

row,SMILES,inhibition
1,COc1cc(C(O)c2nc3ccccc3n2C)cc(OC)c1OC (stereo not given),46.5% (inactive)
2,Cn1nc(C(F)(F)F)c(C(=O)Nc2cccc(C(F)(F)F)c2)c1SCc1ccc(Cl)cc1,87.4% (active)
3,C=C(C)Cn1c(SCC(=O)NCc2ccco2)nc2sc3c(c2c1=O)CCC3,7.7% (inactive)
4,O=C1c2ccccc2C(O)N1Cc1ccccc1 (stereo not given),60.9% (active)
5,CCOC(=O)CSc1nnc(CNC(=O)c2ccco2)n1-c1ccc(F)cc1,-4.9% (inactive)
6,Cc1ccc(S(=O)(=O)NC(=O)N2CCCC(C)(C)C2)cc1,-4.4% (inactive)
7,CC(C)(CNCC(O)c1ccccc1)N1CCOCC1 (stereo not given),-1.1% (inactive)
8,COC(=O)c1ccc(S(=O)(=O)c2ccc(C(=O)OC)s2)s1,24.5% (inactive)
9,O=C1CCCc2c1[nH]c1ccc(Br)cc21,15.9% (inactive)
10,COc1cccc(NC(=O)C(C)Oc2ccccc2)c1 (stereo not given),79.9% (active)
11,Cc1nc2c(-c3ccc(F)cc3)c(C)nn2c(C)c1CCC(=O)N1CCN(c2ccccn2)CC1,54.1% (active)
12,Cc1ccc(C(=O)Nc2ccccc2C(=O)NC2CCCCC2)cc1S(=O)(=O)N1CCOCC1,21.5% (inactive)
13,CCOC(=O)CSc1nc2c(sc(=S)n2CCc2ccccc2)c(=O)n1Cc1ccco1,20.9% (inactive)
14,Cc1cc(=O)[nH]c(SCc2cccc(F)c2)n1,7% (inactive)
15,Cc1c(C(=O)CN2CCOCC2)[nH]c2ccccc12,56% (active)
16,O=C(Cc1c(F)cccc1Cl)N1CCN(C(=O)c2ccco2)CC1,11.2% (inactive)
17,COc1ccc(-c2nnn(CC(=O)N(CCO)C(C(=O)NC3CCCC3)c3ccc(F)cc3)n2)cc1 (stereo not given),7.8% (inactive)
18,Cc1ccc2nc(S(=O)(=O)O)[nH]c2c1,-14.4% (inactive)
19,Cc1noc(NS(=O)(=O)c2ccc(N3CC(O)=C(c4ccccc4)C3=N)cc2)c1C,-16.7% (inactive)
20,CCC1(C)Cc2c(sc3nnn(CC(=O)Nc4ccc(Cl)cc4)c(=O)c23)CO1 (stereo not given),22.1% (inactive)
21,CC(=O)NS(=O)(=O)c1ccccc1,4.6% (inactive)
22,COC(=O)c1ccc(/C=N\n2c(C)nnc2C)cc1,8.4% (inactive)
23,CCOC(=O)c1nc(Nc2ccc(C(=O)OC)cc2)c2ccccc2n1,49.1% (inactive)
24,Cc1cc(C)cc(NC(=O)CSCc2cnn(-c3ccccc3)c2-n2cccc2)c1,47.5% (inactive)

row,SMILES,inhibition
1,CCOc1ccc(NC(=O)N2CC=C(n3c(=O)[nH]c4ccccc43)CC2)cc1,11.1% (inactive)
2,COc1ccc(-n2ncc3c(N4CCc5ccccc54)ncnc32)cc1,-2.2% (inactive)
3,Cc1ccc(S(=O)(=O)N2CCC(C(=O)N[C@@H](C)C(=O)NCc3ccccc3)CC2)cc1,6% (inactive)
4,CCOCCCNC(=O)C(NC(=O)CNC(=O)c1ccccc1)c1ccc(C)cc1 (stereo not given),-8.2% (inactive)
5,CC1(C)C(=O)C2(CCCCC2)C(=O)OC1c1cccs1 (stereo not given),15.1% (inactive)
6,CC(=O)N1C(=O)C2(Nc3ccccc3N2)c2ccccc21,-7.6% (inactive)
7,O=C(c1cccs1)N(C(=O)c1cccs1)c1ccccn1,23% (inactive)
8,CC(C)(C)c1ccc(C(=O)CSc2ncn[nH]2)cc1,23% (inactive)
9,COc1cc(OC)c(NC(=O)c2ccc(Br)o2)cc1Cl,79.4% (active)
10,O=C(CS(=O)(=O)Cc1ccccc1)Nc1cccnc1,6.9% (inactive)
11,O=C(Nc1ccc2c(c1)OCO2)C1CC(c2c(F)cccc2Cl)=NO1 (stereo not given),92.7% (active)
12,CN(c1ccccc1)c1ccc(/C=c2\s/c(=C(/C#N)C(=O)C(C)(C)C)n(Cc3ccco3)c2=O)cc1,5.4% (inactive)
13,CC(C)Oc1ccc(C(=O)NC(C)(C)CO)cc1,3.7% (inactive)
14,Cc1cccc(-n2nc3c(c2NC(=O)c2ccc(Br)o2)CSC3)c1C,-0.9% (inactive)
15,Cc1cc(=O)oc(C)c1C(=O)N1CCCCC1,20.5% (inactive)
16,Cc1csc(OCC(=O)Nc2ccc(C)c(C)c2)n1,15.8% (inactive)
17,O=C(O)CCSc1nnc(-c2ccccc2)n1-c1ccccc1,1.2% (inactive)
18,CCC(=O)Nc1sc(C(=O)N2CCCCC2)c(C)c1C#N,19.7% (inactive)
19,O=C(/C=C/c1ccccc1)c1ccoc1,35% (inactive)
20,CCCC(CCC(=O)OC)(C(=O)OCC)c1csc(N)n1 (stereo not given),73.6% (active)
21,COc1ccc(CCN(C)C(=O)C2CCCN(Cc3ccc(OC)c(OC)c3)C2)cc1OC (stereo not given),13.3% (inactive)
22,CN(C)/C=C/C(=O)c1ccccc1F,-7% (inactive)
23,COc1ccc2[nH]c(=O)c(CN(Cc3nnnn3CCc3ccccc3)CC3CCCO3)cc2c1 (stereo not given),77.7% (active)
